According to ChEMBL document CHEMBL3988442, “University of Dundee, Small-Polar-MMV Screening Library” (2021):
Out of some 48,000 compounds screened, about 13,000 (27%) showed an effect of 50% or more. Some of the results follow.

Each compound was assayed on Wolbachia pipientis (assay: Anti-Wolbachia Cell-Based Screen). Conditions: 5 µM.
Format: functional
Design: scale not given: in the data most compounds retested in dose-response had high values
In the case of `Cc1ccccc1C(C(=O)N1CCN(C(=O)c2ccc[nH]2)CC1)N(C)C` (centres undefined), the “Percent Effect” value is reported as 2.077%. In the case of `Fc1ccc2nc([C@H]3CCNC3)[nH]c2c1`, the “Percent Effect” value is reported as -0.4881%. For `CCN(CC)C(CNC(=O)CCc1nc(C(C)C)no1)c1ccco1` (centres undefined), the “Percent Effect” value was -1.128%. In the case of `CCN(C)c1ccc(CNC(=O)c2ccc(NC(N)=O)cc2)cc1F`, the “Percent Effect” value is reported as -59.71%. With `CC(CNC(=O)Nc1cn[nH]c1)N1CCCC1` (centres undefined) the “Percent Effect” value was 127.7%. In the case of `CCC(CNC(=O)c1ccc(F)cc1F)N1CCc2ccccc2C1` (centres undefined), the “Percent Effect” value is reported as 10.38%. For `CCC1CN(C(=O)c2cc(C(C)=O)c(C)[nH]c2=O)CCN1C(C)C` (centres undefined), the “Percent Effect” value was 0.5617%. `CCC(CO)NC(=O)Cc1ccc(NC(=O)CC2=CCCCC2)cc1` (centres undefined) was tested, and the “Percent Effect” value was -16.18%. `CN(Cc1cccc(-n2cccn2)c1)Cc1c[nH]cn1` was tested, and the “Percent Effect” value was 125%. In the case of `Cn1c(C2CCCCN2C(=O)CN2CCCC2=O)nc2ccccc21` (centres undefined), the “Percent Effect” value is reported as 3.336%. `O=c1n(CC2CC2)nc(C2CCNCC2)n1Cc1ccccc1` was tested, and the “Percent Effect” value was 0.2019%. In the case of `CC(C)N1CCC(N2CCOC3(CCCC3)C2)C1=O` (centres undefined), the “Percent Effect” value is reported as 10.32%. In the case of `Cc1noc(C)c1NC(=O)CCn1cc(Br)ccc1=O`, the “Percent Effect” value is reported as 5.297%. For `CC(C)CC(=O)Nc1ccc2c(c1)ncn2CC(=O)NCCN(C)C`, the “Percent Effect” value was 122%. In the case of `CC(CCc1ccc(O)cc1)NC1CCN(S(C)(=O)=O)CC1` (centres undefined), the “Percent Effect” value is reported as 7.002%. With `CNc1cc(C)nc(NC2CCCN(C3Cc4ccccc4C3)C2)n1` (centres undefined) the “Percent Effect” value was 9.514%. For `O=C(NCCc1nccs1)C1CCCN(Cc2ccco2)C1` (centres undefined), the “Percent Effect” value was -29.34%. With `CN1CC(C(=O)NCCOc2ccc3c(c2)OCO3)CC1=O` (centres undefined) the “Percent Effect” value was 106.4%. `CCOCC(=O)N(Cc1ccccn1)Cc1ccccc1C` was tested, and the “Percent Effect” value was -6.914%. `O=C(C1CCOC1)N1C[C@@H]2CCN(C(=O)c3cscn3)[C@@H]2C1` (some centres undefined) was tested, and the “Percent Effect” value was 85.3%. `Cc1noc(C)c1C(=O)N(C)C(C)c1cccnc1` (centres undefined) was tested, and the “Percent Effect” value was 4.505%. For `COCc1ccc(CN[C@H]2C[C@@H](Cc3cc(CCO)on3)C2(C)C)o1`, the “Percent Effect” value was -18.1%. In the case of `CC(=O)N1CCCN(C(=O)Cc2c(C)nc(C)[nH]c2=O)CC1`, the “Percent Effect” value is reported as -4.556%. For `Cc1noc(CNc2ccccc2C(=O)N2CCCC(O)C2)n1` (centres undefined), the “Percent Effect” value was -16.45%. With `CC(CNS(N)(=O)=O)c1ccc(F)c(F)c1` (centres undefined) the “Percent Effect” value was -14.37%. With `CCCN1CCC(CC(=O)N[C@H](C(=O)O)c2cccc(F)c2F)CC1` the “Percent Effect” value was -4.75%. With `CC(C)N(CCO)C(=O)C1CCC(=O)N(CCc2cccc(F)c2)C1` (centres undefined) the “Percent Effect” value was 8.608%. For `CN(Cc1nc2ccccc2[nH]1)C(=O)CN(C)c1ccc(Cl)cn1`, the “Percent Effect” value was 9.224%. With `CC(CC#N)N1CCN(C(=O)OC(C)(C)C)CC1` (centres undefined) the “Percent Effect” value was -8.127%. For `CC(C)c1nc(CCN(C)c2nccc(N3CCCC(O)C3)n2)no1` (centres undefined), the “Percent Effect” value was 96.48%. For `Oc1ccccc1CN1CCCCCC1c1cccs1` (centres undefined), the “Percent Effect” value was 93%. `Cc1nn(CCO)c(C)c1CNCc1cccnc1N(C)C` was tested, and the “Percent Effect” value was 113.9%. With `COCCNC(=O)C1(CCCc2cccnc2)CCCN1C` (centres undefined) the “Percent Effect” value was 112.4%. `Cc1nnn2c1COCC(CNC(=O)c1ccnnc1)C2` (centres undefined) was tested, and the “Percent Effect” value was -2.264%. With `O=C(Nc1ccccc1Cn1cncn1)C1CCN(C2CCCCC2)C1` (centres undefined) the “Percent Effect” value was -3.545%. For `Cc1ccsc1[C@@H]1CCN(C(=O)CCc2cc(O)no2)C[C@H]1O`, the “Percent Effect” value was 2.962%. With `CC(Nc1ncnc2c1CCNC2)c1ccc(C(C)(C)C)cc1` (centres undefined) the “Percent Effect” value was 30.56%. In the case of `CC(=O)N1CCCN(C(=O)c2ccn(-c3cccc(Cl)c3)n2)CC1`, the “Percent Effect” value is reported as 4.023%. With `CSc1ccsc1C(=O)NCCNC(=O)C1CC1` the “Percent Effect” value was -5.162%. For `Cc1cc(C)nc(NC2CCN(CCOC(C)C)CC2)n1`, the “Percent Effect” value was 107%. With `Cc1cc(C)nc(CN2CCOC(c3ccc(Cl)cc3)C2)n1` (centres undefined) the “Percent Effect” value was -0.4936%. For `CC(C)[C@H]1CN(CCS(C)(=O)=O)C[C@@H]1NC(=O)c1ccc(=O)[nH]c1`, the “Percent Effect” value was -6.33%. In the case of `CCS(=O)(=O)N1CCC2(CCCC(=O)N2C)CC1`, the “Percent Effect” value is reported as 1.174%. With `CC(C)c1nc(CN(C)C2CCN(CCn3cc(C#N)cn3)C2)no1` (centres undefined) the “Percent Effect” value was 72.8%. For `Cc1ncc2c(n1)CN(CC(=O)Nc1nncs1)CC2`, the “Percent Effect” value was 10.92%. In the case of `CCCc1nnc2sc(-c3cc(C(C)C)n[nH]3)nn12`, the “Percent Effect” value is reported as 120.9%. `Cc1cccc(CN2CCN(c3nc(CO)cs3)CC2)c1` was tested, and the “Percent Effect” value was -5.528%. In the case of `CCc1cc(N(C)Cc2noc(C(C)C)n2)nc(N2CCOCC2)n1`, the “Percent Effect” value is reported as -7.429%. In the case of `CCN(CC)C(=O)Cn1cc(C(=O)NCCc2scnc2C)nn1`, the “Percent Effect” value is reported as 5.922%. With `CCOCCC(=O)N1C[C@H]2CC[C@@H]1CN(c1ncccn1)C2` the “Percent Effect” value was 22.34%. In the case of `CC(C)(C)Cc1noc2ncc(C(=O)N3CCSCC3)cc12`, the “Percent Effect” value is reported as -2.131%. In the case of `CC(C)(C)c1nnc(CN2CCCC(Cn3cncn3)C2)o1` (centres undefined), the “Percent Effect” value is reported as 3.207%. In the case of `CN(C)C(=O)CN1C[C@H]2CCN(c3ncccn3)CC[C@H]2S1(=O)=O.O=C(O)C(F)(F)F`, the “Percent Effect” value is reported as -3.991%. In the case of `COc1ccc(CNC(=O)CCSCc2csc(C)n2)cn1`, the “Percent Effect” value is reported as 99.67%. `N#Cc1cccnc1N1CCC(Nc2ccccc2)C1` (centres undefined) was tested, and the “Percent Effect” value was 96.82%. `CSC(C)(C)CNC(=O)NCC[S+]([O-])c1ccccc1` (centres undefined) was tested, and the “Percent Effect” value was 5.192%. With `CC(C)(C)CCN1CCN(Cn2nccc2-c2cccnc2)CC1` the “Percent Effect” value was -19.45%. `Cc1cnn(CC2CCCN2CC(=O)Nc2cc(C(C)C)no2)c1` (centres undefined) was tested, and the “Percent Effect” value was 129.6%. In the case of `CN(C)c1ncccc1CNC(=O)NCc1ccco1`, the “Percent Effect” value is reported as -3.644%. `COCCN1CCOCC2(CCCN(Cc3cccc(F)c3)C2)C1.O=C(O)C(F)(F)F.O=C(O)C(F)(F)F` (centres undefined) was tested, and the “Percent Effect” value was 114.4%. `CC1CCCCN1C(=O)c1ccc(Br)s1` (centres undefined) was tested, and the “Percent Effect” value was 10.55%. In the case of `CCc1nnc(SC2CCN(c3ccccc3F)C2=O)n1C` (centres undefined), the “Percent Effect” value is reported as -9.884%. In the case of `O=C1NC2(Cc3ccccc31)CN(CC1CCNCC1)C2`, the “Percent Effect” value is reported as 115.6%. `CCNC(=O)C1CCN(c2cc(-c3ccccc3)nc3cc(C)nn23)C1` (centres undefined) was tested, and the “Percent Effect” value was -12.78%. In the case of `CCn1nnc2c1C(COCCN(C)C)CN(Cc1ccc(C)s1)C2.O=C(O)C(F)(F)F.O=C(O)C(F)(F)F` (centres undefined), the “Percent Effect” value is reported as 104.1%. For `COc1ccc(CNCC(C)Oc2ccccn2)cc1Br.Cl` (centres undefined), the “Percent Effect” value was 9.774%. In the case of `O=C(N[C@@H]1CCN(c2nccc3ccccc23)C[C@H]1O)c1cnccn1`, the “Percent Effect” value is reported as -5.026%. For `NC(=O)c1cc(C2CCCN(CCc3ccccn3)C2)n[nH]1` (centres undefined), the “Percent Effect” value was -3.119%. In the case of `CCN(CC)CCCN1CCC(NC(=O)OC(C)(C)C)CC1`, the “Percent Effect” value is reported as 13.41%. In the case of `Cl.c1cc(NCc2ccncc2)nc(C2CCCN2)c1` (centres undefined), the “Percent Effect” value is reported as 109.1%. With `O=C(NCc1ccccc1OCC1CC1)C1CCOC1` (centres undefined) the “Percent Effect” value was -26.71%. In the case of `Cc1n[nH]c(C)c1Sc1ccccc1NC(=O)N1CCN(C)CC1`, the “Percent Effect” value is reported as 1.27%. With `Cc1ccc(N2CCC3(CC2)CC(OCC(C)C)C3)nn1.O=C(O)C(F)(F)F` the “Percent Effect” value was -76.25%. In the case of `Cn1c(CN2CCC(O)CC2)nnc1C1CCCN(c2ccncc2)C1` (centres undefined), the “Percent Effect” value is reported as -3.015%.
